This is a sample that favours compounds with a hit; in the whole collection about 7.9% have one here.
KB-V1 MDR tox: qHTS assay for MDR1-selective chemotherapeutics: Primary screen using the drug-selected MDR subline cells KB-V1. KB-V1 MDR cells viability, CellTiter-Glo, 72 h. Potency, µM (titrated, usually from 46.1 µM), hits mostly cytotoxic. actives 3.4% (n = 400,000). AID 1347076, 2019; also: % is scaled to controls: 0 for no effect and ±100 for the full control effect; nearly all actives have a fitted effect of over 60% in size
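Readout: CellTiter-Glo luminescence, 10 min after addition. Cells: KB-V1 MDR subline, 72 h at 37 degrees C with compound. Analysis: corrected, normalized data fitted to concentration-effect curves.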
MCF10A rereplic: A quantitative high throughput screen for small molecules that induce DNA re-replication in MCF 10a normal breast cells. MCF 10A DNA re-replication, Hoechst nuclear intensity, 48 h. Potency, µM (doses to about 46.1 µM), without a hit: top-dose activity, positive = re-replication, actives largely listed as activators. actives 2.9% (n = 350,000). AID 624296, 2012; also: % of control where 0% means no effect; nearly all actives have a fitted effect of over 50% in size
HT1080-NT tox: qHTS for induction of synthetic lethality in tumor cells producing 2HG: qHTS for the HT-1080-NT fibrosarcoma cell line. Potency, µM (top dose mostly 46.1 µM), for the others: at the top dose activity, negative = less viability, hits mostly cytotoxic. AID 686970, 2013. HT-1080-NT fibrosarcoma viability, CellTiter-Glo ATP luminescence, 48 h. actives 1.6% (n = 360,000);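 also: NT is the 2HG producing partner of a matched IDH1 knockdown line; 0% = DMSO-treated cells and -100% = media-only wells without cells; nearly all actives have a fitted effect of over 55% in size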
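A 48-hour cytotoxicity screen used HT-1080-NT cells plated 2 hours before compound delivery. ATP-based CellTiter-Glo luminescence measured viability, normalized to DMSO and no-cell controls.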
HT1080 IDH1KD tx: qHTS for induction of synthetic lethality in tumor cells producing 2HG: qHTS for the HT-1080-IDH1KD cell line; HT-1080 IDH1 knockdown viability, ATP luminescence, 48 h; Potency, µM (top dose mostly 46.1 µM), for inactives: at the highest dose activity, negative = toxicity, usual class: cytotoxic; actives 2% (n = 360,000);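 also: 0% = DMSO wells and -100% = cell-free medium wells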
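CellTiter-Glo luminescence after 48 h compound exposure at 37 degrees C of IDH1-knockdown HT-1080 cells in 5% FBS RPMI. %Activity scaled between DMSO wells and cell-free media wells, with curves fitted and assigned curve classes.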
KB-3-1 cytotox: qHTS assay for MDR1-selective chemotherapeutics: Primary screen using the parental adenocarcinoma cell KB-3-1. KB-3-1 viability, CellTiter-Glo ATP luminescence, 72 h. Potency, µM (highest dose often 46.1 µM), hits mostly cytotoxic. actives 1.4% (n = 400,000). AID 1347075, 2019; also: % is scaled to controls: 0 for no effect and ±100 for the full control effect; nearly all actives have a fitted effect of over 60% in size
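Cytotoxicity in the drug-sensitive parental line KB-3-1 was scored as loss of CellTiter-Glo luminescence following 72 h incubation with compound. Values come from curve fitting of normalized concentration-response data.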
SW480 rerep: A quantitative high throughput screen for small molecules that induce DNA re-replication in SW480 colon adenocarcinoma cells; AID 624297, 2012; actives 1.8% (n = 340,000); Potency, µM (top dose mostly 46.1 µM), without a hit: top-dose re-replication activation, usual class: activators; SW480 DNA re-replication, Hoechst DNA content imaging, 48 h; also: % of control where 0% means no effect; nearly all actives have a fitted effect of over 55% in size
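Hoechst fluorescence of nuclei (405 nm excitation, 500-530 nm emission) measured by plate-scanning imager after 48 hr compound exposure at 37 C; re-replication scored as increased number of nuclei with elevated intensity.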
Active calls of the source: *; i = inactive; u = inconclusive; x = no result shown; [ ] = another dose, or the depositor's remark. Calls follow the shape of the dose curve; as a rule, active = well fitted curve in the direction sought with a large enough effect; inconclusive = small, poorly fitted or top-dose-only effect, or another doubt; inactive = no such curve, though single readings can be large; an effect the other way counts as inactive or inconclusive. Potency is read from the fitted curve at half-maximal effect.

SMILES | KB-V1 MDR tox | MCF10A rereplic | HT1080-NT tox | HT1080 IDH1KD tx | KB-3-1 cytotox | SW480 rerep
FC(F)(F)c1cc(Cc2nc3ccccc3n2C(CCc2ccccc2)c2nc3ccccc3[nH]2)cc(C(F)(F)F)c1 (stereo unspecified) | u | x | 21µM* | u | i | x
CCC(C(=O)NC1CCCC1)N(Cc1ccco1)C(=O)Cn1nnc(-c2ccc(C)cc2)n1 (stereo unspecified) | i | 2% | -4% | 4% | i | -2%
CCOc1ccccc1NC(=O)CSc1nnc2c(CC)c(C)nc(N)n12 | 15µM* | 14% | u | -4% | i | -2%
Cc1ccccc1OCC(O)Cn1c(=N)n(Cc2ccccc2)c2ccccc21 (stereo unspecified) | u | 0% | 15µM* | 16µM* | u | 5%
COc1ccccc1Cn1cc(C(=O)c2ccc(C)cc2)c(=O)c2cc3c(cc21)OCCO3 | i | x | x | x | i | x
O=C(c1ccccc1)N1N=C(c2cccs2)CC1c1ccccc1O (stereo unspecified) | i | 17% | -13% | -1% | i | -7%
COc1ccc(N(CC(=O)NCC2CCCO2)C(=O)CCC(=O)Nc2cc(C)on2)cc1OC (stereo unspecified) | i | 0% | 15% | 2% | i | -12%
N#CC1=C2SCC(O)(c3ccccc3)N2C(=O)CC1c1ccccc1 (stereo unspecified) | 1.8µM* | 5.8µM* | 1.3µM* | u | 1.3µM* | 12µM*
Cc1ccc2[nH]cc(CCNC(=O)c3cccnc3)c2c1 | i | 21µM* | 1% | 12% | i | 12%
COc1cc(/C=C2/SC(=Nc3ccc(O)cc3)NC2=O)cc(OC)c1O | i | u | -27% | -9% | u | 21µM*
COc1cc(/C=C(\CCC(=O)O)c2nc3ccccc3s2)ccc1OCC(=O)Nc1c(Cl)cccc1Cl | i | u | 4%[9.24 µM] | 6% | i | 22%
COc1cc(Cl)c(C)cc1NC(=O)CSCC#N | i | 1% | 10µM* | -29% | i | -8%
Brc1ccc(-c2nc3ccc(Br)cn3c2Cc2ccccc2)cc1 | i | x | u | u | u | x
CC(=O)Nc1nonc1-c1nnc(SCC(=O)Nc2cc(C)cc(C)c2)n1C | i | x | x | x | i | x
CCN(c1ccccc1)S(=O)(=O)c1cc(C(=O)Nc2cccc(Cl)c2)ccc1F | 21µM* | u | u | u | u | u
O=C(COc1ccccc1Cl)OCc1cc(=O)n2nc(-c3cccs3)sc2n1 | i | x | x | x | i | x
COc1ccc(CNc2ccc3c(c2)ncn3-c2ccccc2OC)cc1 | 16µM* | 18% | -9% | -18% | i | u
C=CC(=O)Nc1cccc(N(C)c2ccnc(Nc3ccc(N4CCN(C)CC4)cc3)n2)c1 | i | 15µM* | -19% | u | u | u
CN(c1ccc(/C=C/c2ccccc2)cc1)P1(=O)NCCCO1 (stereo unspecified) | i | x | x | x | i | x
CC(=O)c1ccc(NC(=O)c2ccc3c(c2)N(Cc2cccc(Cl)c2)C(=O)c2ccccc2S3(=O)=O)cc1 | i | x | x | x | i | x
CCc1nn(CC(=O)Nc2ccc(C)cc2C)c(=O)c2cc3sccc3n12 | i | x | x | x | i | x
Cc1cc(N2C(=O)C(O)=C(C(=O)c3cc4ccccc4o3)C2c2cccc(Cl)c2)no1 (stereo unspecified) | i | u | -15% | -28% | i | u
CC12CCC(=O)N1C(C(=O)Nc1nc(-c3ccccc3Cl)cs1)CS2 (stereo unspecified) | i | u | 0% | 0% | i | 28%
COc1cccc(CN2C(=O)c3cccc(N)c3C2=O)c1 | i | 18µM* | -6% | -11% | i | u

High-throughput results as filed in PubChem.
